Seven molecules from PubChem BioAssay (NCI) can be followed below.

Each structure is given as a SMILES string. Compounds without any hit were thinned out: in the full panel of roughly 83,000, 20% have a hit.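 Plates (96-well) were seeded with cells, treated with compound at one concentration, and incubated for 48 hours before percent growth was determined.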 Values without a mark were called inactive. Activity calls are given as the source filed them. Rule for the calls: active = growth percent below 10; inactive = the rest.

Holding throughout (test): NCI-60 one-dose screen, 48 h (100 = growth as untreated, 0 = no growth, -100 = all killed)
What all share (settings): 10 µM unless noted

Experiment [1] concerns HCT-15 colon.
In experiment [2] the test system is HT29 colon.
The subject of experiment [3] is SNB-75 CNS.
The test system of experiment [4] is SNB-19 CNS.
Experiment [5] relates to U251 CNS.
For experiment [6], the system named is PC-3 prostate.
The test system of experiment [7] is SK-MEL-5 melanoma.
Experiment [8] deals with UACC-62 melanoma.
The test system of experiment [9] is LOX IMVI melanoma.
Experiment [10] deals with SK-MEL-28 melanoma.
Experiment [11] has as its system SK-MEL-2 melanoma.
For experiment [12], the system named is EKVX NSCLC.
For experiment [13], the system named is SN12C renal.
The test system of experiment [14] is UO-31 renal.
Experiment [15] relates to TK-10 renal.
The test system of experiment [16] is ACHN renal.
The subject of experiment [17] is CAKI-1 renal.
The test system of experiment [18] is A498 renal.
The subject of experiment [19] is CCRF-CEM leukemia.
The test system of experiment [20] is MOLT-4 leukemia.

With `CCOC(=O)c1c(NC(=O)CSc2n[nH]c3nc4ccccc4n23)sc(CC)c1C`, the growth is 97.9% in [1]; 109% in experiment [2]; 95.3% in experiment [3]; 103% in experiment [4]; 97.6% in experiment [5]; 61.5% in experiment [6]. Besides, the growth in experiment [7] is 98%; in experiment [8] it was 77.9%; in experiment [9] it was 99%; in [10] it was 113%; in experiment [11], 80.6%; in experiment [12] it was 91.9%. Further, the growth in experiment [13] was 100%; in experiment [14] it was 73.4%; in experiment [15], 130%; in experiment [16], 96.8%; in [17], 108%; in [18], 106%. Further, the growth is 121% in [19] and 79.6% in experiment [20].

On to `CCCCC(=O)Nc1ncc(Cc2ccccc2Cl)s1`, for which the growth in experiment [1] is 24.8%; in experiment [2], 11%; in experiment [3], 25.3%; in experiment [4] it was 48.7%; in experiment [5], 32%; in experiment [6], 68.8%. The growth in experiment [7] was 37.6%; in [8] it was 32.4%; in experiment [9] it was 40.2%; in experiment [10], 57.7%; in experiment [11], 55.8%; in experiment [12], 57.6%. Moreover, the growth in experiment [13] is 42.4%; in experiment [14], 44.6%; in [15] it was 62.8%; in [16] it was 61.4%; in experiment [17] it was 37.8%; in [18], 48.5%. The figures for the growth in [19] and in experiment [20] were 57.3% and 28.5%, respectively.

On to `O=C(CN1C(=O)/C(=C/c2ccco2)SC1=S)NCCc1c[nH]c2ccc(F)cc12`, for which the growth was 101% in experiment [1]; 112% in experiment [2]; 78% in [3]; 102% in experiment [4]; 103% in [5]; 94% in experiment [6]. Further, the growth is 99.6% in [7]; 87.8% in [8]; 96.9% in [9]; 112% in [10]; 119% in experiment [11]; 98.3% in experiment [12]. For the same molecule, the growth in [13] is 97.6%; in [14], 70.8%; in [15], 105%; in [16] it was 101%; in experiment [17], 81.8%; in experiment [18], 94.5%. The values for the growth in experiment [19] and in experiment [20] were 97.1% and 97.7%, respectively.

Consider `O=C1NC(=O)c2c1c1c3ccccc3[nH]c1c1oc3cc(Br)ccc3c21`, for which the growth in experiment [1] was 70.4%; in [2], 76.9%; in experiment [3], 31.4%; in [4] it was 72.8%; in experiment [5] it was 65.5%; in experiment [6] it was 42.3%. For the same molecule, the growth in experiment [7] is 55.9%; in experiment [8], 48.5%; in [9] it was 59.9%; in experiment [10], 92.6%; in experiment [11], 96.9%; in experiment [12], 69.9%. Further, the growth is 78.7% in experiment [13]; 36.9% in [14]; 126% in experiment [15]; 55.2% in [16]; 38.7% in [17]; 26.5% in experiment [18]. In addition, the growth in experiment [19] is 50.9%; in [20] it was 40.4%.

Consider `O=C(N=Nc1c(O)[nH]c2ccccc12)Nc1ccc(Cl)cc1`, for which the growth in experiment [1] is 87.3%; in [2], 93.5%; in experiment [3], 101%; in [4], 89.3%; in [5] it was 100%; in [6] it was 89.8%. For the same molecule, the growth is 90.7% in experiment [7]; 75.7% in experiment [8]; 86.5% in [9]; 91.5% in experiment [10]; 99.7% in [11]; 86.5% in experiment [12]. Besides, the growth is 97.1% in [13]; 69.2% in [14]; 101% in experiment [15]; 80.5% in experiment [16]; 89.2% in experiment [17]; 77.6% in experiment [18]. Further, the growth in experiment [19] was -8.91% (active); in experiment [20], 87.3%.

On to `O=C(CCC(=O)c1nc2ncccc2[nH]1)NN1C(=O)CSC1c1ccc(Cl)cc1` (stereo not given), for which the growth in experiment [1] was 102%; in experiment [2], 95.5%; in experiment [3], 84.7%; in [4], 94.2%; in experiment [5], 95.2%; in experiment [6], 94.3%. In addition, the growth in [7] is 104%; in experiment [8], 90.3%; in [9] it was 91.4%; in experiment [10], 109%; in [11], 106%; in experiment [12], 100%. For the same molecule, the growth in experiment [13] is 97%; in [14] it was 70.7%; in experiment [15], 126%; in experiment [16], 97.4%; in experiment [17], 84.2%; in experiment [18] it was 111%. For the same molecule, the growth in experiment [19] is 83.8%; in [20], 106%.

`COc1ccc(/C=C/C(=O)c2ccc(NC(=O)CSc3nnc(-c4cc(-c5ccccc5)nc5ccccc45)n3-c3ccccc3)cc2)cc1`: the growth in experiment [1] is 92.5%; in experiment [2], 98.1%; in experiment [3], 100%; in [4], 101%; in experiment [5] it was 102%; in experiment [6] it was 89.9%. The growth was 97.5% in experiment [7]; 87.3% in [8]; 96.5% in experiment [9]; 98.4% in experiment [10]; 107% in experiment [11]; 98% in experiment [12]. Also, the growth in experiment [13] was 92.7%; in experiment [14] it was 100%; in [15] it was 112%; in [16], 95.7%; in experiment [17], 90%; in experiment [18], 85.3%. The growth was 88.3% in [19] and 80.2% in experiment [20].
